PubChem BioAssay (NCATS)
Results filed as inconclusive are left out. Entries that show only a call come without a potency. Unmarked numbers belong to inactive results. The source made the active and inactive calls. Calls follow the shape of the dose curve; as a rule, active = well fitted cell-killing curve with a large enough effect; inconclusive = small, poorly fitted or top-dose-only effect, or effect the other way; inactive = no such curve, though single readings can be large or run the other way.

Key:
[1] = Viability qHTS for spleen associated tyrosine kinase inhibitor (SYKi) naive MV4-11 cells (AID 1963823); also: nearly all actives have a fitted effect of over 40% in size
In short: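 Read-out: CellTiter-Glo luminescence. Exposure: 72 hr, 37 C, 5% CO2, 95% humidity. Cells: MV4-11 without SYK inhibitor history, 500/well, qHTS format.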

[2] = Viability qHTS for spleen associated tyrosine kinase inhibitor (SYKi) drug resistant MV4-11 cells (AID 1963824); also: nearly all actives have a fitted effect of over 35% in size
In short: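 SYK inhibitor-resistant MV4-11 AML cells, 500 per well, added to predispensed compounds and incubated 72 hr at 37 C, 5% CO2. Viability measured by CellTiter-Glo luminescence after 10 min at room temperature.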
Potency is read from the fitted curve at half-maximal effect.

Row | SMILES | Potency [1] | Potency [2] | viability (% of control) [1] | viability, % of control [2]
1 | C=C1C(=O)O[C@@H]2[C@H]1CCC(C)=C(CCC(=O)O)[C@@]2(C)O | 9.2 µM (active) | 4.11 µM (active) | – | –
2 | Cc1cnc(NC(=O)Nc2cc(Br)c(C)cc2OCC2CNCCO2)cn1 (stereo not given) | 0.731 µM (active) | 0.82 µM (active) | – | –
3 | O=C1O[C@H](C(O)CO)C(=O)C1=O (stereo not given in full) | inactive | inactive | – | –
4 | CC(=O)OC[C@@]12[C@@H](OC(C)=O)C[C@@H](C)[C@](C)([C@@H]3C[C@H]4C=CO[C@H]4O3)[C@H]1CCC[C@]21CO1 | inactive | inactive | – | –
5 | CC(C)C[C@H](NC(=O)[C@@H]1O[C@H]1C(=O)O)C(=O)NCCCCN=C(N)N | inactive | inactive | – | –
6 | COC(=O)[C@]12C(=O)C(C)=C(O)[C@@]1(C)C(C)=CC1[C@@]34CC[C@@H](OC(C)=O)C(C)(C)C3[C@H](C[C@]12C)OC4=O (stereo not given in full) | inactive | inactive | – | –
7 | O=C1[C@H](O[C@@H]2O[C@H](CO)[C@@H](O)[C@H](O)[C@H]2O)Oc2ccccc2N1O | inactive | inactive | – | –
8 | C[C@@H]1CC[C@]2(C(=O)O)CC[C@]3(C(=O)O)C(=CCC4[C@@]5(C)CC[C@H](O[C@@H]6O[C@@H](C)[C@H](O[C@@H]7O[C@H](CO)[C@@H](O)[C@H](O)[C@H]7O)[C@@H](O)[C@H]6O)C(C)(C)C5CC[C@]43C)C2[C@H]1C (stereo not given in full) | inactive | inactive | – | –
9 | Fc1ccc(-c2nc(C3CCNCC3)sc2-c2ccnc(NC3CC3)n2)cc1 | 10.3 µM (active) | 11.6 µM (active) | – | –
10 | C1CCN2CC3C[C@@H](CN4CCCC[C@@H]34)[C@H]2C1 | inactive | inactive | – | –
11 | CC(=O)OC[C@]12[C@H](OC(C)=O)C(=O)[C@@H]3[C@@H](O)[C@@]14O[C@@]3(C)COC(=O)c1cccnc1[C@@H](C)[C@H](C)C(=O)O[C@@H]([C@H](O)[C@@H]2OC(C)=O)[C@]4(C)O | 1.72 µM (active) | 3.43 µM (active) | – | –
12 | CC(C)=CCC[C@](C)(O[C@@H]1O[C@H](CO)[C@@H](O)[C@H](O)[C@H]1O)[C@H]1CC[C@]2(C)[C@@H]1[C@H](O)CC1[C@@]3(C)CC[C@H](O)C(C)(C)C3[C@@H](O[C@@H]3O[C@H](CO)[C@@H](O)[C@H](O)[C@H]3O[C@@H]3O[C@@H](C)[C@H](O)[C@@H](O)[C@H]3O)C[C@]12C (stereo not given in full) | – | – | 90.7% [at 9.25 µM] | 105% [at 9.25 µM]
13 | COc1cccc(CN(C(=O)CC(C)(C)C)[C@H]2C[C@H](C(=O)N3CCNCC3)N(Cc3ccc4c(c3)OCO4)C2)c1 | 18.4 µM (active) | 16.4 µM (active) | – | –
14 | CC1(C)CC[C@]2(C(=O)O[C@@H]3O[C@H](CO[C@@H]4O[C@H](CO)[C@@H](O)[C@H](O)[C@H]4O[C@@H]4O[C@H](CO)[C@@H](O)[C@H](O)[C@H]4O)[C@@H](O)[C@H](O[C@@H]4O[C@H](CO)[C@@H](O)[C@H](O)[C@H]4O)[C@H]3O)CC[C@]3(C)C(=CCC4[C@@]5(C)CC[C@@H](O)[C@@](C)(C(=O)O[C@@H]6O[C@H](CO)[C@@H](O)[C@H](O)[C@H]6O)C5CC[C@]43C)[C@@H]2C1 (stereo not given in full) | – | – | 73.4% [at 9.25 µM] | 80.3% [at 9.25 µM]
15 | CN(C)C(=O)COC(=O)c1cc(-c2ccc(C3CCNCC3)cc2)c2ccc(-c3ccc(C(F)(F)F)cc3)cc2c1 | 4.61 µM (active) | 5.17 µM (active) | – | –
16 | CC(C)[C@@H](C)/C=C/[C@@H](C)[C@H]1CC[C@H]2C3=CC=C4C[C@@H](O)CC[C@]4(C)[C@H]3CC[C@]12C | inactive | inactive | – | –
17 | Cc1cccc(Nc2cc(Cl)nc(SCC(=O)O)n2)c1C | inactive | inactive | – | –
18 | CC1(C)CC[C@]23CO[C@@]4(CCC5[C@@]6(C)CC[C@H](O[C@@H]7OC[C@H](O[C@@H]8O[C@H](CO)[C@@H](O)[C@H](O)[C@H]8O[C@@H]8OC[C@@H](O)[C@H](O)[C@H]8O)[C@H](O)[C@H]7O)[C@@](C)(CO)C6CC[C@@]5(C)[C@]4(C)CC2=O)[C@@H]3C1 (stereo not given in full) | 3.1 µM (active) | 4.91 µM (active) | – | –
19 | COc1cc2ncnc(Sc3nnc(C)s3)c2cc1OC | 0.82 µM (active) | 1.16 µM (active) | – | –
20 | O=C(O)CCc1cccc(O[C@@H]2O[C@H](CO)[C@@H](O)[C@H](O)[C@H]2O)c1O | inactive | inactive | – | –
21 | O=S(=O)(NCC1CC1)c1ccc(Nc2nccc(N3CCCc4cc(O)ccc43)n2)cc1 | 0.146 µM (active) | 0.206 µM (active) | – | –
22 | CC1(C)SC2C(NC(=O)[C@H](C(=O)O)c3ccsc3)C(=O)N2C1C(=O)O (stereo not given in full) | inactive | inactive | – | –
23 | C=C1[C@H]2CC[C@H](C(=O)O)[C@@]23CC[C@H](C3)C1(C)C | inactive | inactive | – | –
24 | CC[C@@H]1C(=O)O[C@]23C=C[C@@H]4C(C(=O)OC)=CO[C@H](O[C@@H]12)[C@@H]43 | 3.66 µM (active) | 5.17 µM (active) | – | –
25 | N#Cc1cc(-c2n[nH]c(-c3ccncc3)n2)ccn1 | inactive | inactive | – | –
26 | Cn1cc(Nc2cnccc2C(=O)O)c2cccnc21 | inactive | inactive | – | –
27 | CC1=C2C=C(CO)C(CO)CCC2(C)CCC1=O (stereo not given) | inactive | inactive | – | –
28 | C=C1C[C@H](O)[C@@H](O)[C@@]2(C)C1[C@@H](O)[C@H]1OC(=O)C3[C@@H](C)[C@@H](O)[C@H](O)C2[C@]31C (stereo not given in full) | inactive | inactive | – | –

Row | SMILES | Potency [1] | Potency [2] | viability (% of control) [1] | viability, % of control [2]
29 | CCCCCCOC(=O)NC(=N)c1ccc(NCc2nc3cc(C(=O)N(CCC(=O)OCC)c4ccccn4)ccc3n2C)cc1 | 2.35 µM (active) | 1.48 µM (active) | – | –
30 | C[C@@H]1O[C@@H](O[C@H]2[C@H](O)[C@@H](O[C@@H]3O[C@H](CO)[C@H](O)[C@H](O)[C@H]3O)[C@H](O[C@H]3CC[C@@]4(C)C(CC[C@]5(C)C4CC=C4[C@@H]6CC(C)(C)CC[C@]6(C(=O)O[C@@H]6O[C@H](CO)[C@@H](O)[C@H](O)[C@H]6O)CC[C@]45C)C3(C)C)O[C@@H]2C(=O)O)[C@H](O)[C@H](O)[C@H]1O (stereo not given in full) | – | – | 82.7% [at 9.25 µM] | 90.8% [at 9.25 µM]
31 | Cc1cncc2cccc(S(=O)(=O)N3CCCNC[C@@H]3C)c12 | 3.66 µM (active) | 9.2 µM (active) | – | –
32 | CCOc1c2c(c(OCC)c3ccccc13)C(=O)N(c1ccc(CC(=O)NS(=O)(=O)c3ccccc3)cc1)C2 | inactive | inactive | – | –
33 | O=C(OCC1=C[C@@H](O)[C@@H]2C=CO[C@@H](O[C@@H]3O[C@H](CO)[C@@H](O)[C@H](O)[C@H]3O)[C@H]12)c1ccc(O)cc1 | inactive | inactive | – | –
34 | CC1[C@@H](O)[C@@H](O)C2[C@]3(C)C(C[C@H]4OC(=O)[C@H](O)[C@]1(O)[C@@]24C)C(C)(O)C[C@H](O)[C@H]3O (stereo not given in full) | inactive | inactive | – | –
35 | CC(C)CC1NC(=O)C2CC3(O)c4ccccc4NC3N2C1=O (stereo not given) | inactive | inactive | – | –
36 | Nc1c(-c2ccccc2)nc(Cl)c2c(O)n[nH]c(=O)c12 | inactive | inactive | – | –
37 | CC1CCC2C(C(=O)O)=COC(O[C@@H]3O[C@H](CO)[C@@H](O)[C@H](O)[C@H]3O)C12 (stereo not given in full) | inactive | 16.1 µM (active) | – | –
38 | C[C@@H](O[C@H]1OCCN(Cc2n[nH]nc2CN(C)C)[C@H]1c1ccc(F)cc1)c1cc(C(F)(F)F)cc(C(F)(F)F)c1 | 10.3 µM (active) | 6.51 µM (active) | – | –
39 | CC1(C(=O)O)CCCC2(C)C1CCC13CC(CCC21)C1(CO)OC31 (stereo not given) | inactive | inactive | – | –
40 | c1cc(NCCc2c[nH]c3ccccc23)cc(Nc2ccncc2)c1 | 0.58 µM (active) | 0.651 µM (active) | – | –
41 | C[C@@H]1C/C=C/C=C\C=C\C=C\[C@H](O[C@@H]2O[C@H](C)[C@@H](O)[C@H](N)[C@@H]2O)C[C@@H]2O[C@](O)(C[C@@H](O)C[C@H]3O[C@@H]3/C=C/C(=O)O1)C[C@H](O)[C@H]2C(=O)O | inactive | inactive | – | –
42 | CC(C)c1cc(C(=O)N2CC[C@@H](NC(=O)C3CC3)C2)n[nH]1 | inactive | inactive | – | –
43 | COc1cc2c(cc1OC)-c1[nH]nc(Nc3cccc(F)c3)c1C2 | 0.082 µM (active) | 0.0731 µM (active) | – | –
44 | CC(=O)c1ccc2c(c1)N(CCCN1CCC(CCO)CC1)c1ccccc1S2 | 26.6 µM (active) | 18.8 µM (active) | – | –
45 | C/C=C(/C)C(=O)O[C@H]1C=C(CO)C(=O)[C@H](OC(=O)/C(C)=C/CO)[C@H]1C(C)C | 2.02 µM (active) | 1.61 µM (active) | – | –
46 | COc1cc(/C=C/C(=O)O[C@H]2C[C@@H]3C(C(=O)O)=CO[C@@H](O[C@@H]4O[C@H](CO)[C@@H](O)[C@H](O)[C@H]4O)[C@@H]3[C@H]2C)ccc1O | inactive | inactive | – | –
47 | CC(=O)OC1C(O)C(C)(O)C(/C=C/C(=O)O)C2(C)CCCC(C)(C)C12 (stereo not given) | inactive | inactive | – | –
48 | C=C1C(=O)O[C@H]2CC(=C)[C@H]3CC[C@@](C)(O)[C@@H]3CC12 (stereo not given in full) | 6.51 µM (active) | 4.11 µM (active) | – | –
49 | CO[C@H]1/C=C/C=C/C=C/C[C@H](OC(=O)[C@@H](C)NC(=O)C2CCCCC2)[C@H](C)[C@@H](O)/C(C)=C/CCc2cc(O)cc(c2)NC(=O)C1 | 0.0968 µM (active) | 0.109 µM (active) | – | –
50 | C[C@@H]1C(=O)O[C@H]2CC34[C@H]5C[C@@H](C(C)(C)C)C36[C@@H](OC(=O)[C@@H]6O)O[C@@]4(C(=O)O5)[C@]21O (stereo not given in full) | inactive | inactive | – | –
51 | COc1cc(O)cc2c1C(=O)OC(C)C2 (stereo not given) | inactive | inactive | – | –
52 | COC(=O)CC1OC(C)C2=C(O)c3c(O)cccc3C(=O)C23OC13 (stereo not given) | 1.14 µM (active) | 0.57 µM (active) | – | –
53 | C=C1C(=O)O[C@@H]2[C@H]1CC[C@H](C)[C@]1(CCC(=O)O1)C2(C)O (stereo not given in full) | 16.4 µM (active) | 6.51 µM (active) | – | –
54 | CN1CCN(C(=O)c2ccc(Nc3nccc(-c4cccs4)n3)cc2Cl)CC1 | 0.731 µM (active) | 2.06 µM (active) | – | –
55 | Cc1cc(=O)oc2cc(NC(=O)[C@H](CCC(=O)O)NC(=O)[C@H](CC(C)C)NC(=O)[C@H](CC(C)C)NC(=O)OCc3ccccc3)ccc12 | inactive | inactive | – | –
